The supplement of paper PMC11732987, “Enantioselective OTUD7B fragment discovery through chemoproteomics screening and high-throughput optimisation” (Communications Chemistry, 2025)

Legend:
Assay in all cases: log2 ratio of Biotin-Ahx-Ub-VS probe labelling (fragment/DMSO); higher = less target engagement (more negative = stronger competition), active = hit call of the paper (q ≤ 0.05, log2 ratio ≤ -1)
Settings in all cases: compound concentration: 200 uM; treatment time: 3 h
[1] = target: T1, OTUD6B (UniProt Q8N6M0)
T1 sequence (whole entry): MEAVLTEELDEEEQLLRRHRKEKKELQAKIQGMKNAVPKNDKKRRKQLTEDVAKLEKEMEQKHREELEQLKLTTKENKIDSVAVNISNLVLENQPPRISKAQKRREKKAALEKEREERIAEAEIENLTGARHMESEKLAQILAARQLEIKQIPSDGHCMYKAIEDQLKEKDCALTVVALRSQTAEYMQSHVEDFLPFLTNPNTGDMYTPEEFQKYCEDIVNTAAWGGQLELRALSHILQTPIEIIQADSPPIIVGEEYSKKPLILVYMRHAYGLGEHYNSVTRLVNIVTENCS
Procedure, shortened: (§1)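 Using Biotin-Ahx-Ub-VS at 0.5 µM final for 1 h, DUBs were labelled in HEK293T lysate (495 µg per sample) that had first been treated in triplicate with fragment at 200 µM or vehicle for 3 h. NeutrAvidin enrichment, LysC and trypsin digestion and diaPASEF LC-MS/MS followed. Spectronaut label-free quantities were global-median-normalised. Values are average log2 fragment/vehicle ratios by unpaired t-test, using proteins with ≥2 unique peptides.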

[2] = target: T2, OTUD7B (UniProt Q6GQQ9)
T2 sequence (whole entry): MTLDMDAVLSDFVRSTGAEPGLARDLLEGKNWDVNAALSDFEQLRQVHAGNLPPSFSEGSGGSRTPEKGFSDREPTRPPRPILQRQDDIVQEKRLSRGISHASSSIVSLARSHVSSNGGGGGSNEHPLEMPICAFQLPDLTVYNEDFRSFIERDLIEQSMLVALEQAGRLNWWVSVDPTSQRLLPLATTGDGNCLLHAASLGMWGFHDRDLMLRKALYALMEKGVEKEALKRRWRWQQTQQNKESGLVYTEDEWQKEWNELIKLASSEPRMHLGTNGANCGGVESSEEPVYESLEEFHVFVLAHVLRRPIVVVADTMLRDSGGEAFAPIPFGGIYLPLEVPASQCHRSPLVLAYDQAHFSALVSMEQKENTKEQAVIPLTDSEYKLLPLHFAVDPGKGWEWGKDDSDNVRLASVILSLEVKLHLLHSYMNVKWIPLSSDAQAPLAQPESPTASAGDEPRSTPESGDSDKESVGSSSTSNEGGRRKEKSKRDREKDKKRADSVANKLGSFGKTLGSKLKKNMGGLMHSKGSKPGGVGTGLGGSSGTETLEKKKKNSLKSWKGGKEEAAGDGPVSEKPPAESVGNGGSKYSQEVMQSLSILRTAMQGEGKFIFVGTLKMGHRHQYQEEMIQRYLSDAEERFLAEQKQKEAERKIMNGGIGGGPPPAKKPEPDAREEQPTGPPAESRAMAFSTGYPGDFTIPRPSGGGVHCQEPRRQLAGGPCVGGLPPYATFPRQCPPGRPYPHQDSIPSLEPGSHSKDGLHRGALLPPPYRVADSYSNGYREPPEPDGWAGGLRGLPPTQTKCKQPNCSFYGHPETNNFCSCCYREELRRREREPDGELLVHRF
Procedure, shortened: as §1

[3] = target: PRPF8 (UniProt Q6P2Q9)
Procedure, shortened: as §1

[4] = target: T3, PSMD7 (UniProt P51665)
T3 sequence (whole entry): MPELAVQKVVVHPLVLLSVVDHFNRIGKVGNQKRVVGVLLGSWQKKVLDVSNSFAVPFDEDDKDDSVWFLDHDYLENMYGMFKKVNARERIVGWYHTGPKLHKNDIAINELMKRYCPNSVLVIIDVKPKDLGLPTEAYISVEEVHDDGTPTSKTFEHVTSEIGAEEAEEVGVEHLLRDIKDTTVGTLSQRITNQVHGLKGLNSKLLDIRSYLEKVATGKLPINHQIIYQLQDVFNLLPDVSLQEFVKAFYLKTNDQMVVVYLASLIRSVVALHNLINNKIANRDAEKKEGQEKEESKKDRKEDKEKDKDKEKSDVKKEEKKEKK
Procedure, shortened: as §1

[5] = target: UCHL1 (UniProt P09936)
Procedure, shortened: as §1

[6] = target: T4, UCHL3 (UniProt P15374)
T4 sequence (whole entry): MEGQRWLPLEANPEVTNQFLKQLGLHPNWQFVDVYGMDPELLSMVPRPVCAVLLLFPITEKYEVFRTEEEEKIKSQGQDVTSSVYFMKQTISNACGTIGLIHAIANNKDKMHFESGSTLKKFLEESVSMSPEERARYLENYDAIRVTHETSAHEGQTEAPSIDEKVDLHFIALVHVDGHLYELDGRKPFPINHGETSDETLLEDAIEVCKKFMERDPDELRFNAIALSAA
Procedure, shortened: as §1

[7] = target: T5, UCHL5 (UniProt Q9Y5K5)
T5 sequence (whole entry): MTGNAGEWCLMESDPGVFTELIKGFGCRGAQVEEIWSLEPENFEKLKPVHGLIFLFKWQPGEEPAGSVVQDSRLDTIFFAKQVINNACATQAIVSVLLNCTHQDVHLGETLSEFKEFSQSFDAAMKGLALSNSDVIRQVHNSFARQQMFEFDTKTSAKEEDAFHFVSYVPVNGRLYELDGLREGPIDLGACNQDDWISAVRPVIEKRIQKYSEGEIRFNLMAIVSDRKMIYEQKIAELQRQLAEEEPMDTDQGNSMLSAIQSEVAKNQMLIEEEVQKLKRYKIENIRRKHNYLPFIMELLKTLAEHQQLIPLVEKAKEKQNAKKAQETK
Procedure, shortened: as §1

[8] = target: USP10 (UniProt Q14694)
Procedure, shortened: as §1

[9] = target: T6, USP15 (UniProt Q9Y4E8)
T6 sequence (whole entry): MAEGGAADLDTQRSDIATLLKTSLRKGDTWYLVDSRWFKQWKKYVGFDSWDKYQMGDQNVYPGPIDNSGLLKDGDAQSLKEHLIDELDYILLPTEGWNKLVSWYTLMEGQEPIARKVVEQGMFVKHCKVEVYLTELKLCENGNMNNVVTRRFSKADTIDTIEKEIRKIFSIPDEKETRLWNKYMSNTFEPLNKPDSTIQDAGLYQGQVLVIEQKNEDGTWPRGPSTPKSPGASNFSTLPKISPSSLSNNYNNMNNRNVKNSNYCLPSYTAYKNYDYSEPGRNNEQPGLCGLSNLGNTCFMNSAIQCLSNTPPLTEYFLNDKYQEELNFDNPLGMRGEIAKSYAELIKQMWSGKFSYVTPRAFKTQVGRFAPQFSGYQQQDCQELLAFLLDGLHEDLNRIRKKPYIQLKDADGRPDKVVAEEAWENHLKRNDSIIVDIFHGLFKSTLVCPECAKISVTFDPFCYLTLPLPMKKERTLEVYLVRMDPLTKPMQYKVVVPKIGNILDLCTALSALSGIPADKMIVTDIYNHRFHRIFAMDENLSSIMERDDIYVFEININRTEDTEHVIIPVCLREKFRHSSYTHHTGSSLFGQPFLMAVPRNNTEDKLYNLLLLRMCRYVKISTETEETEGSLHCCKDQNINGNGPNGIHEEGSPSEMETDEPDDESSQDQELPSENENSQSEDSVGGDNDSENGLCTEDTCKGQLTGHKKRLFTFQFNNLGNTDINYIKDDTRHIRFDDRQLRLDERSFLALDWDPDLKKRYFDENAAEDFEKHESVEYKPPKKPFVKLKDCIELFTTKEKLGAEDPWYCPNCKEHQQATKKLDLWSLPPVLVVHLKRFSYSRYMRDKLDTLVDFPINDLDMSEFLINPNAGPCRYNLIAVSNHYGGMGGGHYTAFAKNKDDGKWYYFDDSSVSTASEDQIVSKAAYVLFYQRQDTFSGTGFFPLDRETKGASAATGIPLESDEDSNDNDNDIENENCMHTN
Procedure, shortened: as §1

[10] = target: USP16 (UniProt Q9Y5T5)
Procedure, shortened: as §1

Measured: log2 ratio of Biotin-Ahx-Ub-VS probe labelling

UCHL1, sequence (P09936 whole entry, looked up): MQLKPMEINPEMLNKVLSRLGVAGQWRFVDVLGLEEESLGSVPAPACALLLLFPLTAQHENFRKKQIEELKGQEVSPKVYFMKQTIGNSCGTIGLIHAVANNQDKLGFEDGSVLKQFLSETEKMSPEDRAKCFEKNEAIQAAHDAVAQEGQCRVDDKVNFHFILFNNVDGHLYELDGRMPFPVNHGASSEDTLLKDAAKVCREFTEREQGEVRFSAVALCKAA
USP10, sequence (Q14694 whole entry): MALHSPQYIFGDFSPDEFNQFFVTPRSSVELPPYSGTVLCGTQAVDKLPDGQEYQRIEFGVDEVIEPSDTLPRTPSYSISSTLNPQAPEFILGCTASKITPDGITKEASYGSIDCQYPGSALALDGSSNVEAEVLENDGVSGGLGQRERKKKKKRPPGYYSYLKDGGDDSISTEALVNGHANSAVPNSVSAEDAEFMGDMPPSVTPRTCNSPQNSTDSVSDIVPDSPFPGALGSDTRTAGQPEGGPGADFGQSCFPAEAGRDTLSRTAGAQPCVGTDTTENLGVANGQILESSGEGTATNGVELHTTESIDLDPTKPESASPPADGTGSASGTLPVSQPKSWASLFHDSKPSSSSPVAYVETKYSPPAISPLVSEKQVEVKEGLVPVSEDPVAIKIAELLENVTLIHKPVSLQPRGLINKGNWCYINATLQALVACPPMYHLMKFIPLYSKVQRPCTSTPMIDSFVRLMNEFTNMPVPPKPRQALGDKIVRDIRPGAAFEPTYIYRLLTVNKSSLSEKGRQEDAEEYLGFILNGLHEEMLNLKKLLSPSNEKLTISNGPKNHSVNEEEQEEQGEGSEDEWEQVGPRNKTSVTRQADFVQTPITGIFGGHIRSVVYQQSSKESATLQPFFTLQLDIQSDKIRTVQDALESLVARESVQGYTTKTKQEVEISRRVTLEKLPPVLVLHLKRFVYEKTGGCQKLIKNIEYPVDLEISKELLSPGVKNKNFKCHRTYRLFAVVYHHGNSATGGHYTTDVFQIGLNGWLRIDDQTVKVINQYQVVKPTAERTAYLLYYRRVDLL
USP16, sequence (Q9Y5T5 whole entry, looked up): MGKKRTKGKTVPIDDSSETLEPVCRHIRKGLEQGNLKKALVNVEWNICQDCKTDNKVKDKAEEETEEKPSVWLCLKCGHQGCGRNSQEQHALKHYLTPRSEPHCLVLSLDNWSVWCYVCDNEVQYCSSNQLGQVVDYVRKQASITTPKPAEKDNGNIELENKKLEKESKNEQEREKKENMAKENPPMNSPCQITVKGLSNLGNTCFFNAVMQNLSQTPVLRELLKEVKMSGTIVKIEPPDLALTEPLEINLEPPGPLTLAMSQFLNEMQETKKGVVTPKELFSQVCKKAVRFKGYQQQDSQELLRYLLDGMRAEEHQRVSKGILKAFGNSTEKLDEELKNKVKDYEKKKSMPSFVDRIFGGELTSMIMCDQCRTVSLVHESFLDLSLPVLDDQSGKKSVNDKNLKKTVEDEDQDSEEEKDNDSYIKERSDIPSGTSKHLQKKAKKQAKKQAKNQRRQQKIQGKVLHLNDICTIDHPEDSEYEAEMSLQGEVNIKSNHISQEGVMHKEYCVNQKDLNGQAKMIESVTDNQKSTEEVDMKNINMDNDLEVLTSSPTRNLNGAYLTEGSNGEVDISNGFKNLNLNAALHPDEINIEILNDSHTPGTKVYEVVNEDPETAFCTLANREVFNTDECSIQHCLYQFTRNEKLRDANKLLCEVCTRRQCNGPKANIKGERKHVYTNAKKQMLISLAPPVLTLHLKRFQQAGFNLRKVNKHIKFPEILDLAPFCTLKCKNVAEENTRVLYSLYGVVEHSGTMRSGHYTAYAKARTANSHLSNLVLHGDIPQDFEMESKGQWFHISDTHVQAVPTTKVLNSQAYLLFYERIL

Cc1nc(CN2CCCN(C(=O)CCl)CC2)no1.Cl
inactive: [1] 0.121 | [2] 0.0504 | [3] 0.0827 | [4] 0.166 | [5] -0.971 | [6] 0.331 | [7] -0.00418 | [8] 0.0299 | [9] -0.0311 | [10] -0.188
